In PubChem BioAssay AID1159580 (chemical genetic matrix, 2015):
“And” between values parts separate entries of the source, which are not always exact repeats. Identical values can stand only once. Among all 5,500 compounds or so, about 2,000 (36%) were called active. Not shown: some 18% with an inconclusive outcome. Rule as the data show it: active = normalized growth mostly below about 0.91 (no sharp cut-off); inconclusive = no clear call, values can overlap the other calls; inactive = mostly above about 0.92. This is one part of the list.

Test: chemical genetic growth profiling, strain panel (AID 1159580);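 also: tested at 20 µM; growth read once vehicle control cultures reached saturation at 30 °C; 1 = growth at the plate median or of vehicle wells; lower values mean less growth of the strain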
Details: S. cerevisiae deletion strains, growth OD

Measured: normalized growth

CC1=CC(=O)CC(C)(C)C1(O)/C=C/C(C)=C\C(=O)O (stereo not given)
inactive: locus YAL013W, strain DEP1, stronger effect = lower value 0.986 | locus YAL021C, strain ccr4, stronger effect = lower value 0.996 | locus YAL026C, strain drs2, stronger effect = lower value 1.03 | locus YAL030W, strain snc1, stronger effect = lower value 1.02 | locus YBL061C, strain skt5, stronger effect = lower value 1.02 | locus YBR009C, strain hhf1, stronger effect = lower value 1.01 | locus YBR021W, strain FUR4, stronger effect = lower value 1.02 | locus YBR023C, strain chs3, stronger effect = lower value 1.03 | locus YBR171W, strain sec66, stronger effect = lower value 1.02 | locus YBR229C, strain ROT2, stronger effect = lower value 0.948 | locus YBR231C, strain swc5, stronger effect = lower value 1.03 | locus YBR279W, strain paf1, stronger effect = lower value 1.01 | locus YCL011C, strain gbp2, stronger effect = lower value 1.02 | locus YCL016C, strain dcc1, stronger effect = lower value 1.01 | locus YCL029C, strain bik1, stronger effect = lower value 0.973 | locus YCL069W, strain vba3, stronger effect = lower value 1.01 | locus YCR088W, strain abp1, stronger effect = lower value 1.03 | locus YDL005C, strain med2, stronger effect = lower value 1.03 | locus YDL035C, strain GPR1, stronger effect = lower value 0.981 | locus YDL040C, strain nat1, stronger effect = lower value 1.02 | locus YDL074C, strain BRE1, stronger effect = lower value 0.985 | locus YDL101C, strain DUN1, stronger effect = lower value 0.987 | locus YDL134C, strain PPH21, stronger effect = lower value 0.984 | locus YDL185W, strain tfp1, stronger effect = lower value 0.953 | locus YDL192W, strain arf1, stronger effect = lower value 0.983 | locus YDR001C, strain nth1, stronger effect = lower value 1.03 | locus YDR069C, strain doa4, stronger effect = lower value 1.04 | locus YDR101C, strain arx1, stronger effect = lower value 1.01 | locus YDR137W, strain rgp1, stronger effect = lower value 1.01 | locus YDR150W, strain NUM1, stronger effect = lower value 0.979 | locus YDR159W, strain sac3, stronger effect = lower value 1.03 | locus YDR162C, strain NBP2, stronger effect = lower value 0.979 | locus YDR195W, strain ref2 1.03 | locus YDR297W, strain sur2, stronger effect = lower value 1.03 | locus YDR318W, strain mcm21, stronger effect = lower value 0.979 | locus YDR334W, strain swr1, stronger effect = lower value 1.02 | locus YDR335W, strain msn5, stronger effect = lower value 1.03 | locus YDR388W, stronger effect = lower value 0.985 | locus YDR392W, strain spt3, stronger effect = lower value 1.01 | locus YDR502C, strain sam2, stronger effect = lower value 0.993 | locus YEL003W, strain gim4, stronger effect = lower value 1.02 | locus YEL037C, strain rad23, stronger effect = lower value 1.02 | locus YEL061C, strain CIN8 (second series), stronger effect = lower value 1.03 | locus YEL061C, strain CIN8, stronger effect = lower value 0.986 | locus YER015W, strain faa2, stronger effect = lower value 1.02 | locus YER016W, strain bim1, stronger effect = lower value 1.01 | locus YER110C, stronger effect = lower value 0.96 | locus YER111C, strain swi4, stronger effect = lower value 1.02 | locus YER155C, strain BEM2 (second series), stronger effect = lower value 1.05 | locus YER155C, strain BEM2, stronger effect = lower value 0.995 | locus YER167W, strain BCK2, stronger effect = lower value 0.988 | locus YFR010W, strain ubp6, stronger effect = lower value 1.04 | locus YGL078C, strain dbp3, stronger effect = lower value 0.987 | locus YGL086W, strain mad1, stronger effect = lower value 1 | locus YGL167C, strain pmr1, stronger effect = lower value 1.01 | locus YGL173C, strain kem1, stronger effect = lower value 1.01 | locus YGL227W, strain vid30, stronger effect = lower value 1.03 | locus YGL240W, strain doc1, stronger effect = lower value 1.03 | locus YGL248W, strain PDE1, stronger effect = lower value 0.977 | locus YGL253W, strain hxk2, stronger effect = lower value 1.03 | locus YGR078C, strain PAC10, stronger effect = lower value 0.983 | locus YGR135W, strain pre9, stronger effect = lower value 0.976 | locus YGR252W, strain gcn5, stronger effect = lower value 0.976 | locus YHR013C, strain ard1, stronger effect = lower value 1.03 | locus YHR027C, strain rpn1, stronger effect = lower value 1.02 | locus YHR030C, strain SLT2, stronger effect = lower value 0.988 and 1.01 | locus YHR079C, strain IRE1 (second series), stronger effect = lower value 0.974 | locus YHR079C, strain IRE1, stronger effect = lower value 0.974 | locus YHR094C, strain hxt1, stronger effect = lower value 0.966 | locus YHR129C, strain ARP1, stronger effect = lower value 0.989 | locus YHR142W, strain chs7, stronger effect = lower value 1.02 | locus YHR200W, strain rpn10, stronger effect = lower value 0.984 | locus YIL066C, strain RNR3, stronger effect = lower value 0.976 | locus YIL073C, strain SPO22, stronger effect = lower value 0.896 | locus YIL125W, strain kgd1, stronger effect = lower value 0.982 | locus YIR030C, strain dcg1, stronger effect = lower value 0.983 | locus YJL092W, strain hpr5, stronger effect = lower value 1.02 | locus YJL095W, strain BCK1 (second series), stronger effect = lower value 1.02 | locus YJL095W, strain BCK1, stronger effect = lower value 0.989 and 1.04 | locus YJL115W, strain asf1, stronger effect = lower value 1.03 | locus YJL129C, strain trk1, stronger effect = lower value 1.08 | locus YJL134W, strain LCB3, stronger effect = lower value 0.973 | locus YJL154C, strain vps35, stronger effect = lower value 1.02 | locus YJL164C, strain tpk1, stronger effect = lower value 1.01 | locus YJL166W, strain qcr8, stronger effect = lower value 1.04 | locus YJL168C, strain set2, stronger effect = lower value 0.982 | locus YJL187C, strain SWE1 (second series), stronger effect = lower value 0.972 | locus YJR043C, strain POL32, stronger effect = lower value 0.978 | locus YJR066W, strain TOR1, stronger effect = lower value 0.929 | locus YJR075W, strain HOC1, stronger effect = lower value 0.985 | locus YKL009W, strain mrt4, stronger effect = lower value 0.966 | locus YKL068W, stronger effect = lower value 0.973 | locus YKL085W, strain MDH1 (second series), stronger effect = lower value 0.983 | locus YKL085W, strain MDH1, stronger effect = lower value 0.983 | locus YKL160W, strain elf1, stronger effect = lower value 1.03 | locus YKR001C, strain vps1, stronger effect = lower value 0.975 | locus YKR026C, strain gcn3, stronger effect = lower value 1.03 | locus YKR091W, strain srl3, stronger effect = lower value 1.02 | locus YLL001W, strain dnm1, stronger effect = lower value 1.03 | locus YLL026W, stronger effect = lower value 1.02 | locus YLL041C, strain sdh2, stronger effect = lower value 1.02 | locus YLR027C, strain aat2, stronger effect = lower value 1.03 | locus YLR039C, strain RIC1, stronger effect = lower value 0.959 | locus YLR058C, strain SHM2, stronger effect = lower value 0.973 | locus YLR102C, strain apc9, stronger effect = lower value 0.974 | locus YLR113W, strain HOG1, stronger effect = lower value 1.07 | locus YLR221C, strain rsa3, stronger effect = lower value 1.01 | locus YLR258W, strain gsy2, stronger effect = lower value 1.02 | locus YLR262C, strain YPT6 (second series), stronger effect = lower value 1.04 | locus YLR262C, strain YPT6, stronger effect = lower value 0.941 | locus YLR268W, strain sec22, stronger effect = lower value 0.993 | locus YLR320W, strain mms22, stronger effect = lower value 1.02 | locus YLR330W, strain CHS5, stronger effect = lower value 0.992 | locus YLR342W, strain FKS1 (second series), stronger effect = lower value 0.984 | locus YLR342W, strain FKS1, stronger effect = lower value 1.03 | locus YLR357W, strain rsc2, stronger effect = lower value 1.02 | locus YLR370C, strain arc18, stronger effect = lower value 1.03 | locus YLR371W, strain rom2, stronger effect = lower value 0.952 | locus YLR384C, strain iki3, stronger effect = lower value 1.02 | locus YLR418C, strain cdc73, stronger effect = lower value 0.93 | locus YML016C, strain PPZ1, stronger effect = lower value 0.994 | locus YML032C, strain rad52, stronger effect = lower value 0.97 | locus YML120C, strain ndi1, stronger effect = lower value 1.02 | locus YML124C, strain tub3, stronger effect = lower value 0.976 | locus YMR058W, strain fet3, stronger effect = lower value 1.02 | locus YMR078C, strain ctf18, stronger effect = lower value 0.963 | locus YMR125W, strain sto1, stronger effect = lower value 1.06 | locus YMR129W, stronger effect = lower value 1.03 | locus YMR205C, strain PFK2, stronger effect = lower value 1.02 | locus YMR223W, strain ubp8, stronger effect = lower value 0.941 | locus YMR231W, strain pep5, stronger effect = lower value 1.01 | locus YMR307W, strain GAS1, stronger effect = lower value 1 | locus YNL067W, strain RPL9B, stronger effect = lower value 0.985 | locus YNL071W, strain lat1, stronger effect = lower value 1.03 | locus YNL153C, strain GIM3, stronger effect = lower value 0.987 | locus YNL183C, strain NPR1, stronger effect = lower value 0.99 | locus YNL209W, strain ssb2, stronger effect = lower value 1.02 | locus YNL233W, strain BNI4, stronger effect = lower value 0.997 | locus YNL248C, strain rpa49, stronger effect = lower value 1.02 | locus YNL250W, strain rad50, stronger effect = lower value 0.964 | locus YNL271C, strain bni1, stronger effect = lower value 0.978 | locus YNL298W, strain CLA4, stronger effect = lower value 0.983 | locus YNL307C, strain MCK1, stronger effect = lower value 0.973 | locus YNL322C, strain KRE1 (second series), stronger effect = lower value 1.02 | locus YNL322C, strain KRE1, stronger effect = lower value 0.987 | locus YNR049C, strain mso1, stronger effect = lower value 1.02 | locus YNR052C, strain pop2, stronger effect = lower value 0.989 | locus YOL012C, strain htz1 0.831 | locus YOL147C, strain pex11, stronger effect = lower value 0.971 | locus YOR001W, strain rrp6, stronger effect = lower value 1.01 | locus YOR061W, strain CKA2, stronger effect = lower value 0.951 | locus YOR069W, strain VPS5, stronger effect = lower value 0.992 | locus YOR070C, strain gyp1, stronger effect = lower value 1.01 | locus YOR080W, strain dia2, stronger effect = lower value 1.02 | locus YOR083W, strain WHI5, stronger effect = lower value 1.02 | locus YOR106W, strain vam3, stronger effect = lower value 1.04 | locus YOR136W, strain idh2, stronger effect = lower value 0.977 | locus YOR144C, strain elg1, stronger effect = lower value 0.97 | locus YOR184W, strain ser1, stronger effect = lower value 0.98 | locus YOR231W, strain MKK1, stronger effect = lower value 0.998 | locus YOR265W, strain rbl2, stronger effect = lower value 1.03 | locus YOR270C, strain vph1, stronger effect = lower value 1.08 | locus YOR290C, strain snf2, stronger effect = lower value 1.02 | locus YOR316C, strain cot1, stronger effect = lower value 0.971 | locus YPL051W, strain arl3, stronger effect = lower value 1.03 | locus YPL055C, strain LGE1, stronger effect = lower value 0.979 | locus YPL078C, strain atp4, stronger effect = lower value 1.03 | locus YPL106C, strain sse1, stronger effect = lower value 1.02 | locus YPL240C, strain hsp82, stronger effect = lower value 1.04 | locus YPL256C, strain CLN2, stronger effect = lower value 1.01 | locus YPR119W, strain clb2, stronger effect = lower value 0.968 | locus YPR141C, strain kar3, stronger effect = lower value 0.954 | locus YPR163C, strain tif3, stronger effect = lower value 0.967 | locus YPR167C, strain met16, stronger effect = lower value 0.958 | strain wtn01, stronger effect = lower value 1.03
